Our source for the growth inhibition values is PubChem BioAssay (NCI).

The panel holds about 79,000 compounds, 15% with a hit somewhere; the sample as a whole holds those more often. A number with no mark means an inactive call. Activity calls are given as the source filed them. No stated cut-off is given here; in the data, active means growth inhibition above about 70%; inactive means the rest.

This experiment can be described thus: NCI Yeast Anticancer Drug Screen. Data for the mlh1 rad18 strain (AID 175). Particulars: S. cerevisiae mlh1 rad18 strain growth inhibition; at 50.0 µM; hits give high values. The gist of the method:
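A repair-deficient yeast strain is exposed to test compound, and growth is scored relative to vehicle-treated controls.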
As for `COc1cccc(/C=N\c2nc(-c3ccccc3Cl)cs2)c1O`, the growth inhibition was 27.4%.
Turning to `COC(=O)C1CCC(=O)N1C(c1ccc(OC)cc1)c1ccc(OC)cc1` (stereo not given), the growth inhibition was 6.7%.
As for `O=C(Nc1ccc(Cl)c([N+](=O)[O-])c1)Oc1ccc2ccccc2c1`, the figure is 10.7%; as for `COc1ccc(CCN=Cc2ccc(Cl)cc2)cc1OC`, -10.6%; as for `C1CCC2(CC1)OCCS2`, 6.15%.
Turning to `Nc1ccc(O)c(C(=O)O)c1`, the growth inhibition was 26.6%.
Next, `O=S(=O)(OCC1CC2CCC1CC2)c1ccc(Br)cc1` (stereo not given): -22.9%.
Next, `O=C(NC(CSSCC(NC(=O)OCc1ccccc1)C(=O)O)C(=O)O)OCc1ccccc1` (stereo not given): -25.2%; `CN(C)CC(N)C(=O)O` (stereo not given): -18.6%; `COC(=O)c1oc([N+](=O)[O-])c(-c2ccccc2)c1-c1ccccc1`: 24.1%.
Next, `COC(=O)c1cc(C(=O)OC)cc([N+](=O)[O-])c1`: 0.05%; `CS/C(=C\c1ccc2ccccc2[n+]1C)N1CCN(CCCO)CC1`: 38.1%; `Cc1c(O)nc(N)[nH]c1=O`: -7.2%.
For the compound `CCCC(=O)c1ccc2c(c1)CCc1cc(O)ccc1-2`, the growth inhibition was 1.6%.
Take `C=CCC(O)CC=C`: the growth inhibition was -1.7%.
As for `CCC(c1ccc(OC)cc1)c1cc2c(cc1OCCO)OCO2` (stereo not given), the figure is 96.3% (active); as for `C(#CCN1CCOCC1)CCCN1CCOCC1`, 10.2%.
As for `O=C1NC(N2CCCCC2)=N/C1=C\c1ccccc1`, the figure is -16.4%; as for `CC(=O)C(C(=O)C(=O)Nc1cc(Cl)c(Cl)cc1Cl)c1csc(N)n1` (stereo not given), -10.6%; as for `CCOC(=O)C(C=Nc1ccc(S(N)(=O)=O)cc1)C(=O)OCC`, -24.9%.
`O=C1CCCCCCCCCCC1Cc1cc(O)c(CC2CCCCCCCCCCC2=O)cc1O` (stereo not given): the growth inhibition was -12.8%.
`COc1ccc(Cc2c[nH]c3cc(OC)c(OC)cc23)cc1OC`: the growth inhibition is -1.4%.
As for `CC(C)(C)C(C)(C)CC(N)=O`, the growth inhibition is -9.1%.
Next, `Cn1c(N)c(N=O)c(=O)n(C)c1=O`: -9.9%; `O=C(COc1ccccc1Cl)N1N=C(c2ccccc2)CC1(O)c1ccccc1` (stereo not given): 15.9%; `O=[N+]([O-])c1cc(/C=N/NS(=O)(=O)c2ccc(F)cc2)c(O)c([N+](=O)[O-])c1`: 9%.
As for `Cc1ccc2nc[nH]c2c1`, the figure is 14.6%; as for `C=CCOc1ccc(N)c([N+](=O)[O-])c1`, 2.85%.
As for `COc1ccc(CCNC(=O)Cc2ccc(Cl)cc2)cc1OC`, the figure is 0.2%; as for `CC1=CC(=O)/C(=C/n2c(=S)[nH]c3ccc([N+](=O)[O-])cc32)C(=O)O1`, -46.3%; as for `C[N+](C)(C)CCC(=O)N1C/C(=C\c2ccccc2)C(=O)/C(=C/c2ccccc2)C1`, -34.8%.
`OCCCCCCO`: the growth inhibition is 12.3%.
With `CCN(CC)/[N+]([O-])=N/O`, the growth inhibition is 16.1%.
As for `CC(C)(O)c1cc2nc3ccccc3nc2n1CCO`, the figure is -14.4%; as for `COC(CCCl)c1ccc(C)cc1` (stereo not given), 1.8%.
Next, `Nc1ncnc2c(C3OC(CO)C(O)C3O)nsc12` (stereo not given): -38%; `CCN(C)c1nc(N(C)CC)c2nc(N(C)CC)nc(N(C)CC)c2n1`: -65.1%.
As for `CCCC(=O)Nc1cccc(Cl)c1`, the figure is 2.35%.
As for `OCCCc1ccccc1`, the growth inhibition is -3.7%.
As for `COc1cc(C(O)C2(c3ccc(O)c(OC)c3)NC(=O)NC2=O)ccc1O` (stereo not given), the figure is -14.3%.
